Most compounds without a hit are left out; they make up all but 4% or so of the library.
FGF22 binding: binders of human FGF22 protein, primary screen, FGF22 synaptogenesis inhibitor project, biophysical, thermal shift, single point; hit rate 1.5% among 340,000; recombinant FGF22 thermal shift, SYPRO orange fluorescence; percent of sucrose octasulfate shift, DMSO zero; Fibroblast growth factor 22 (Homo sapiens), Q9HCT0; activity (Tm shift, normalised), % at 9.99 µM;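 active means mean Tm shift, scaled 0 neutral to 100 positive control, at about 1.3% or above, every replicate too, limit read from the data; inconclusive means no clear call, values can overlap the other calls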
RAD52 anneal inh: RAD52 DNA annealing inhibitors, primary screen, biochemical, FRET, single point, set 2 | recombinant RAD52 DNA annealing, FRET fluorescence | hit rate 0.46% among 360,000 | inhibition, % at 18.7 µM | DNA repair protein RAD52 homolog (Homo sapiens), P43351;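 active means every replicate showing at least 50% inhibition; inconclusive means mean inhibition at least 50% but not in every replicate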
DENV2 CPE: inhibitors of DENV2 cytopathic effect, primary screen, cell-based, plate reader, single concentration | DENV2-infected cells, cytopathic effect rescue | CPE inhibition, % at 9.99 µM | hit rate 1.7% among 350,000 | AID 651640, 2012; in the data active means CPE inhibition above about 20%, passing the limit was not always enough; inconclusive means no clear call, values can overlap the other calls; tested in BHK-21 cells
MLL AF4-AF9 inh: inhibitors of AF4 peptide binding to AF9, primary screen, biochemical, AlphaScreen, biotin-AF4 peptide, FLAG-AF9, single point | Protein AF-9 (Homo sapiens), P42568 | inhibition, % at 10 µM | hit rate 0.47% among 350,000 | AID 651704, 2012;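 active means every replicate reaching a set inhibition limit, whatever the replicate mean, cut at about 25% in these data; inconclusive means mean inhibition reaches that limit but some replicates miss it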
Target sequence (P42568 whole entry, looked up): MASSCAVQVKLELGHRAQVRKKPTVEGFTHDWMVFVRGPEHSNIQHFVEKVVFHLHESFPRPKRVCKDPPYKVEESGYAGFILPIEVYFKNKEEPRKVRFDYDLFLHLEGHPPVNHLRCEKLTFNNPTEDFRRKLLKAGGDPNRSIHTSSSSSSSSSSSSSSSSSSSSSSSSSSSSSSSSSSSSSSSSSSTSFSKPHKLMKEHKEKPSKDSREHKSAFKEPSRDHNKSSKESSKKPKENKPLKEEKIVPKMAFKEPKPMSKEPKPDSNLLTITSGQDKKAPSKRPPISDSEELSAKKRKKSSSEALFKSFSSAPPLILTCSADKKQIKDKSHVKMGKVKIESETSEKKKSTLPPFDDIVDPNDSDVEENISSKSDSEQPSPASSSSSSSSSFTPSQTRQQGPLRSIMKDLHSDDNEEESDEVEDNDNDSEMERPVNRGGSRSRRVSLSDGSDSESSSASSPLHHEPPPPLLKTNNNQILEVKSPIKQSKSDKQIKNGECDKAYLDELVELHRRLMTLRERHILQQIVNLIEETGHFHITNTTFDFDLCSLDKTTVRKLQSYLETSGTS
ERAP1 HTS inh: human ERAP1 aminopeptidase inhibitors, primary screen, biochemical, single point, plate reader | recombinant ERAP1, Leu-AMC fluorescence, 60 min | inhibition, % at 10.7 µM | Endoplasmic reticulum aminopeptidase 1 (Homo sapiens), Q9NZ08 | AID 652197, 2013 | hit rate 0.15% among 340,000;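 active means mean replicate inhibition of at least 30%, or all replicates individually reaching that 30% level; inactive means mean below 30% and not every replicate reaching it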
Each line names hits and unclear results; the compound was inactive in the other large screens; ! = not active in a repeat.

CC(C)(C)NC(=O)C(c1cccc2ccccc12)n1c(=O)c(-c2ccccc2)nc2ccccc21 (centres undefined)	DENV2 CPE 27 (no result: MLL AF4-AF9 inh)
CC(C)CNC(=O)COC(=O)c1cccc(S(=O)(=O)NCC(F)(F)F)c1	MLL AF4-AF9 inh 25.2
Cc1ccc(-c2ccc(C3[C@H]4CNC[C@@H]3N4C(=O)Nc3ccc(F)cc3)cc2)cc1 (some centres undefined)	DENV2 CPE inconclusive (no result: FGF22 binding)
CN(C)N1C(N)=C(C#N)C(c2ccccc2)C2=C1CCCC2=O (centres undefined)	FGF22 binding 43
C[C@H](CO)N1C[C@H](C)[C@@H](CN(C)C(=O)[C@H](Cc2ccccc2)N(C)C)OCc2ccccc2-c2c(n(C)c3ccccc23)C1=O	MLL AF4-AF9 inh 37
CN1CCN(C(=O)C[C@@H]2CC[C@H]3[C@H](COc4ccc(NC(=O)C5CCCC5)cc4C(=O)N3C)O2)CC1	DENV2 CPE 25 (no result: FGF22 binding)
COc1ccc(CN(C)C[C@@H]2Oc3ccc(NS(=O)(=O)c4ccc(F)cc4)cc3CC(=O)N([C@H](C)CO)C[C@@H]2C)cc1	DENV2 CPE 23
COC(=O)[C@]1(Cc2ccccc2)N=C(c2ccc(OCCCO)cc2)O[C@@H]1c1ccccc1	none
Cc1cccc(S(=O)(=O)N2CCCCN3[C@H](C2)[C@H](c2ccc(-c4ccccc4)cc2)[C@@H]3CO)c1	none
O=C(Nc1c(-c2ccccc2)nc2ncccn12)c1cc2ccccc2oc1=O	none (no result: ERAP1 HTS inh)
COc1cc(/C=N/N2CCN(c3ccccc3)CC2)cc(OC)c1OC(C)=O	MLL AF4-AF9 inh 26
N#C[C@H]1[C@@H](c2ccc(C3=CCCCC3)cc2)[C@@H](CO)N1S(=O)(=O)c1cccc(F)c1	DENV2 CPE 91.6
CC(=O)N/N=C(\C)CC(=O)Nc1ccc2c(c1)OCCO2	FGF22 binding 43.3 (no result: DENV2 CPE)
CN(C(=O)CCc1nnc(CCCCc2ccccc2)o1)C1CC(C)(C)NC(C)(C)C1	none
O=C(CCCC(=O)c1ccccc1)Nc1ccc(F)cc1	none
S=c1nn[nH]c2ccccc12	FGF22 binding 43.0
O=C(NC(=S)Nc1nc(-c2ccccc2)cs1)c1cccnc1	FGF22 binding 43.4
Cc1noc(C)c1S(=O)(=O)Nc1ccc2c(c1)C(=O)N([C@H](C)CO)C[C@H](C)[C@H](CN(C)C(=O)Nc1ccccc1)OCCCC[C@H](C)O2	DENV2 CPE 33
O=C(NCC[C@@H]1CC[C@@H](NC(=O)C2CCCCC2)[C@@H](CO)O1)c1cnccn1	none
CNC[C@H]1OCCCC[C@H](C)Oc2ccc(NS(=O)(=O)c3cn(C)cn3)cc2C(=O)N([C@@H](C)CO)C[C@H]1C	none (no result: RAD52 anneal inh, MLL AF4-AF9 inh, ERAP1 HTS inh)
CC(=O)c1ccc(NC(=O)C[n+]2cccc(C)c2)cc1	none
Cc1ccccc1Nc1nc(N)nc(-c2oc3ccccc3c2C)n1	DENV2 CPE 69
O=C(NCc1ccccc1)[C@H]1CCCN1C(=O)[C@H]1CCCN1C(=O)c1ccccc1	none
O=C(N[C@@H]1CC[C@@H](CCn2cc(-c3cccnc3)nn2)O[C@@H]1CO)c1ccccc1F	none
CCOC(=O)c1c[nH]c2nc(C)ccc2c1=O	FGF22 binding 43.1
COc1ccc(/C=N/NC(=O)c2ccc(COc3cccc4cccnc34)cc2)cc1OC	FGF22 binding 43.3
COc1ccc2c3c(n(C)c2c1)[C@H](CO)N(Cc1ccc(F)cc1)CC31CN(C)C1	none
CC(=O)c1sc(NC(=O)c2oc3ccc(F)cc3c2C)nc1C	DENV2 CPE 21.4
Cc1noc(C)c1NC(=O)Nc1cccc2c1O[C@H](CN(C)Cc1ccc(C(F)(F)F)cc1)[C@H](C)CN([C@@H](C)CO)C2=O	DENV2 CPE 21
C#CCNC(=O)C1=C[C@H](c2ccc3c(c2)OCO3)C[C@H](OCCCCO)O1	DENV2 CPE 26 (no result: ERAP1 HTS inh)
O=C(N[C@H](C(=O)N1CCC[C@H]1C(=O)NC1CCCC1)c1ccccc1)c1ccccc1	none (no result: MLL AF4-AF9 inh)
Nc1ccc(N=Nc2ccccc2)c2ccccc12	none
CCc1ccc(N2C(=O)CN(CC(=O)OC)C2=S)cc1	none
N#C[C@@H]1[C@H](c2ccccc2)[C@H](CO)N1C(=O)Cc1ccccc1	DENV2 CPE 74
CC=Cc1ccc2n(c1=O)C[C@H]1[C@H](CO)[C@@H](C(=O)Nc3ccccc3)N(CC3CC3)[C@@H]21 (mixture of isomers)	none
COCc1[nH][nH]c(=O)c1C=Nc1ccc(Oc2ccccc2)cc1	none (no result: FGF22 binding, DENV2 CPE, MLL AF4-AF9 inh)
c1ccc(N2CCCCC2)c(Nc2nc3ccccc3n3cnnc23)c1	none
Cc1cccc(-c2n[nH]c(S(C)(=O)=O)c2C#N)c1	MLL AF4-AF9 inh 97.4
COc1cccc(-c2ccc3c(c2)[C@@H]2[C@@H](CCN2C(=O)Nc2ccccc2OC)[C@@H](CO)N3C)c1	RAD52 anneal inh 60.5, DENV2 CPE 29.0
CC(C)C(=O)Nc1nnc(SCC(=O)Nc2ccc3c(c2)OCCO3)s1	FGF22 binding 1.4 (no result: DENV2 CPE)
COc1ccc(CN2C[C@H](C)[C@@H](OC)CN(C)C(=O)c3ccc(NC(=O)C4CC4)cc3OC[C@@H]2C)cc1	none
CC(C)NC(=O)N(C)C[C@@H]1OCCCC[C@@H](C)Oc2ccc(NC(=O)Nc3ccc(F)cc3)cc2C(=O)N([C@H](C)CO)C[C@@H]1C	DENV2 CPE 48!
CCCNC(=O)C[C@@H]1C[C@H]2c3cc(NC(=O)c4cccnc4)ccc3O[C@H]2[C@H](CO)O1	none (no result: RAD52 anneal inh, MLL AF4-AF9 inh, ERAP1 HTS inh)
C[C@H]1CCCCO[C@H](CN(C)C(=O)C2CCCCC2)[C@@H](C)CN([C@@H](C)CO)C(=O)c2cc(NS(=O)(=O)c3cn(C)cn3)ccc2O1	none
C[C@H](CO)N1C[C@H](C)[C@@H](CN(C)S(=O)(=O)c2cn(C)cn2)OCc2ccccc2-c2c(n(C)c3ccccc23)C1=O	none
C[C@H]1CN([C@@H](C)CO)S(=O)(=O)c2ccc(-c3ccc(F)cc3)cc2O[C@@H]1CN(C)C(=O)C1CCCCC1	DENV2 CPE 52
O=C(CC1C[C@H](C(=O)N2CCCCC2)[C@@]2(CCc3ccccc3)c3[nH]c4ccccc4c3CCN2C1=O)NCc1cccc(C(F)(F)F)c1 (some centres undefined)	none (no result: ERAP1 HTS inh)
Cc1cc(OC(=O)c2ccc(S(=O)(=O)N3CCCC3)cc2)c([N+](=O)[O-])c(=O)[nH]1	FGF22 binding 42.9
COc1ccccc1-c1ccc(C2[C@H]3CNC[C@@H]2N3Cc2nccs2)cc1 (some centres undefined)	none (no result: FGF22 binding)
OC(Cc1ccccc1Br)c1ncc(-c2ccc(Cl)cc2)[nH]1 (centres undefined)	FGF22 binding 2.7
C[C@@H]1CCCCO[C@H](CN(C)S(=O)(=O)c2ccccc2)[C@H](C)CN([C@@H](C)CO)C(=O)c2cc(NC(=O)CCC(F)(F)F)ccc2O1	none
Cc1cccc(-c2ccc([C@@H]3[C@H](CO)N4CCCCN(S(=O)(=O)c5cccc(C)c5)C[C@@H]34)cc2)c1	DENV2 CPE 23.3

Compound activity deposited in PubChem BioAssay by Broad Institute.
